# Among all 310,000 compounds or so, about 11,000 (3.5%) were called active. Entries that show only a call come without a potency. Not shown: some 8% with an inconclusive outcome. Calls come from the whole dose curve; as a rule, active = well fitted inhibition curve with a large enough effect; inconclusive = small, poorly fitted or top-dose-only effect, or effect the other way; inactive = flat fitted curve, though single readings scatter. The full list was thinned out, with actives kept by preference.
# Test: VP16 counterscreen qHTS for inhibitors of ROR gamma transcriptional activity;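 note: Gal4-VP16 expression switched on by copper sulfate through the metallothionein promoter; nearly all actives have a fitted effect of over 50% in size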
# Details: Drosophila S2 Gal4-VP16 UAS-luciferase, luminescence, 20 h; series mostly up to 53.6 µM
# Text: NIH Molecular Libraries Probe Production Network [MLPCN]
# NIH Chemical Genomics Center [NCGC]
# Assay Provider: Dan Littman, New York University
# The retinoic acid-related orphan receptor (ROR) gamma is a transcription factor that has a central role in the differentiation of Th17 cells, a subset of T helper cells that secrete the inflammatory cytokines IL-17, IL-17F, and IL-22. Th17 cells have been implicated in graft versus host disease, autoimmune disease and asthma. ROR gamma is induced in naive T helper cells in the presence of TGF-beta combined with IL-6, IL-21, or IL-23, and thereafter directs the expression of the Th17 lineage cytokines. To identify nonspecific inhibitors, a Drosophila Schneider cell line was stably transfected with two vectors: a gene expressing a fusion of the Gal4 DNA binding domain and VP16 transactivation domain under the control of the metallothionine promoter and a Photinus luciferase reporter regulated by the Gal4 binding site enhancer, UAS. […] Small molecule inhibitors that inhibit components common to the RORgt and VP16 assays, such as the Gal4 DNA binding domain or the UAS luciferase reporter, will be active in both assays and thus scored as nonspecific.
# For screening, 600 cells in 4 uL/well were dispensed into white solid 1536-well plates (Grenier) using a solenoid-based dispenser. Following transfer of 23 nL compound or DMSO vehicle by a pin tool, the plates were incubated 1 hr at ambient temperature, and 1 uL/well copper sulfate (700 uM final concentration) was added. The plates were centrifuged 15 s at 1000 RPM and incubated 20 hr at ambient temperature. After addition of 1.5 uL Photinus luciferase detection reagent, the plates were incubated 10 min at ambient temperature and then read by a ViewLux (Perkin Elmer) to detect luminescence.
# Potency is the fitted concentration of half-maximal effect.
SMILES,Potency,"activity, negative = inhibition"
CCc1ccc(NC(=O)Cn2nc(C)c([N+](=O)[O-])c2C)cc1,inactive,
CC(=O)Nc1ccc(-c2nc3ccccc3o2)cc1,inactive,
COC(=O)c1cc(S(=O)(=O)N2CCN(c3cc(C)ccc3C)CC2)c[nH]1,inactive,
O=C(Cc1ccccc1)NC(=S)Nc1ccc(N2CCCCC2)cc1,3.55 µM (active),
CCOc1ccc(CN2CCN(Cc3ccc4cc(F)ccc4n3)CC2CCO)cc1 (stereo unspecified),inactive,
O=C(CN1CCC(NC(=O)Nc2ccccc2)CC1)Nc1cccc([N+](=O)[O-])c1,inactive,
O=C(CCNS(=O)(=O)c1cccs1)N1CCN(c2ccc(F)cc2)CC1,inactive,
COc1ccc(S(=O)(=O)N2CCSCC2)cc1,inactive,
COc1cccc(CNC(=O)Cn2c(=O)oc3cc(S(=O)(=O)N4CCCCC4)ccc32)c1,inactive,
CC(=O)Nc1cccc(NC(=O)CSc2nccn2Cc2ccc(F)cc2)c1,inactive,
CC(C)Sc1nnc([C@H](Cc2ccccc2)NC(=O)OC(C)(C)C)o1,inactive,
CCC(=O)Nc1ccc2nn(-c3ccc(F)cc3)nc2c1,inactive,
O=C(CN1CCOC1=O)N1CCCC(Nc2ccc(F)c(F)c2)C1 (stereo unspecified),inactive,
O=S(=O)(c1cccc(Cn2nnc(-c3ccc(F)cc3)n2)c1)N1CCOCC1,11.2 µM (active),
Cn1c(=O)c2c(nc(NCc3ccccc3)n2CC(N)=O)n(C)c1=O,inactive,
COc1cccc(N2CC(C(=O)Nc3c(C)cccc3C)CC2=O)c1 (stereo unspecified),inactive,
C=CCNC(=S)NNC(=O)c1cc(Cl)ccc1OC,inactive,
CC(C)NC(=O)COCc1cc(-c2ccc3c(c2)OCO3)on1,inactive,
COc1ccc(C(=O)Nc2ccccc2C(=O)N/N=C/c2ccc(O)c(OC)c2)cc1,0.316 µM (active),
O=C(NNS(=O)(=O)c1ccc(F)cc1)C1CCCCC1,inactive,
CCOc1cc(C2/C(=C(/O)c3ccc(S(=O)(=O)N4CCCCC4)cc3)C(=O)C(=O)N2CCOC)ccc1O (stereo unspecified),inactive,
COc1ccc(CCNc2nc(-c3cccc(NC(C)=O)c3)cs2)cc1OC,inactive,

SMILES,Potency,"activity, negative = inhibition"
COc1ccc2nc(NC(=O)NC3CCCCC3)sc2c1,inactive,
COc1ccc(-c2nc(-c3ccccc3)no2)c(OC)c1,4.47 µM (active),
Cc1ccc(C)c(N2CCN(C(=O)CCCCCn3c(=S)[nH]c4ccc(N5CCOCC5)cc4c3=O)CC2)c1,5.62 µM (active),
COCCN(C(=O)CCC(=O)Nc1nccs1)C(C(=O)NCCC(C)C)c1ccc(F)cc1 (stereo unspecified),3.55 µM (active),
CC(C)c1ccc(/C=C2\NC(=O)NC2=O)cc1,inactive,
Cc1cc(C)nc(N/N=C/c2ccncc2)n1,inactive,
CN(C(=O)c1ccccc1)c1nccnc1C#N,inactive,
CN(C)S(=O)(=O)c1ccc(NC(=O)COC(=O)c2n[nH]c3ccccc23)cc1,8.91 µM (active),
COc1ccc(CN2CC(C(=O)NCCc3ccc(Cl)cc3)CC2=O)cc1 (stereo unspecified),inactive,
N=c1oc2ccccc2cc1C(=O)N/N=C/c1ccccc1,inactive,
COc1cccc(CNC(=O)CCC2CCCN(C(=O)c3ccc(F)c(Cl)c3)C2)c1 (stereo unspecified),inactive,
CN1CCN(CCCNC(=O)c2ccc(/C=C3\Oc4ccccc4N(Cc4ccc(Cl)cc4)C3=O)cc2)CC1,11.2 µM (active),
O=C(COc1ncnc2ccccc12)NC(=O)NCc1ccccc1,inactive,
COc1ccccc1CCNS(=O)(=O)c1cc2c3c(c1)C(C)C(=O)N3CCC2 (stereo unspecified),inactive,
CCOC(=O)c1c(C)[nH]c2c1-c1ccccc1C(=O)C2=O,2.82 µM (active),
COc1ccc(CN2C(=O)C(C)S/C2=N/N=C/c2ccco2)cc1 (stereo unspecified),inactive,
CCC(=O)Nc1nc2ccccc2n1Cc1ccccc1C,inactive,
O=C(Nc1ccc(S(=O)(=O)Nc2ncccn2)cc1)C12CC3CC(CC(C3)C1)C2,inactive,
CCOc1ccc(-c2nc(N)ncc2-c2ccccc2OC)c(O)c1,inactive,
c1ccc(-c2noc(-c3cccs3)n2)nc1,12.6 µM (active),
CNC(=O)C(NC(=O)c1ccccc1)=C(C)C,inactive,
CCC1(C)Cc2c(sc3nnn(CC(=O)Nc4ccc(Cl)cc4)c(=O)c23)CO1 (stereo unspecified),inactive,

SMILES,Potency,"activity, negative = inhibition"
O=C(O)CCn1c(Cc2ccccc2)nc2ccccc21,inactive,
CCOc1ccccc1/C=N/NC(=O)CNC(=O)COc1ccccc1,inactive,
COc1cccc(-n2c(=S)[nH]c3c(oc4ccccc43)c2=O)c1,11.2 µM (active),
CC(C)Cc1nnc(NC(=O)CN2C(=O)NC3(CCCCC3)C2=O)s1,inactive,
CC(C)(C)C1CCC(=NNC(=O)c2ccc(Br)o2)CC1 (stereo unspecified),inactive,
C=CCc1ccccc1OCC(=O)N/N=C/c1ccccc1OCC,inactive,
CN(C)Cc1c(O)ccc2c(=O)c(-c3ccccc3Cl)coc12,inactive,
CC(C)c1ccc(S(=O)(=O)N2CCN(C(=O)c3ccc(N4CCCC4)c([N+](=O)[O-])c3)CC2)cc1,inactive,
CC(C)c1ccc(NC(=O)Cn2ncc3ccccc32)cc1,inactive,
Cc1nn(-c2ccccc2)c(Cl)c1/C=N/NC(=O)c1nn(C)cc1[N+](=O)[O-],inactive,
Cc1cc(O)c(C(=O)/C=C/c2c(F)c(F)c(F)c(F)c2F)c(=O)o1,inactive,
NC(=O)Cc1ccc2c(c1)[nH]c1ccccc12,inactive,
CN(C(=O)CN1C(=O)/C(=C/c2ccc(Cl)cc2)SC1=S)C1CCS(=O)(=O)C1 (stereo unspecified),inactive,
O=C(NCCCN1CCOCC1)c1ccc2c(c1)N(Cc1cccc(F)c1)C(=O)c1ccccc1S2,inactive,
COc1ccc(N2CCN(S(=O)(=O)CCNC(=O)C34CC5CC(CC(C5)C3)C4)CC2)cc1,inactive,
COCCCNC(=O)[C@H]1N2C(=O)c3ccccc3C2SC1(C)C (stereo partly specified),inactive,
COc1cccc(C(=O)NNC(=O)c2cccc(F)c2)c1,inactive,
O=C(NC1CCCC1)C(c1c(F)cccc1Cl)N(C(=O)c1csnn1)C1CC1 (stereo unspecified),inactive,
C[C@H](NC(=O)[C@@H]1Cc2ccccc2CN1C(=O)OC(C)(C)C)C(=O)NC1CCCC1,inactive,
COCn1c(C(O)c2ccccc2)cc2ccccc21 (stereo unspecified),inactive,
N#Cc1cccc(CN2CCC(=O)N([C@H](CO)c3ccccc3)CC2)c1,inactive,
CCCCNc1nc2c(c(=O)n(C)c(=O)n2C)n1Cc1cccc(OC)c1,4.47 µM (active),

SMILES,Potency,"activity, negative = inhibition"
O=C(CCC1CCN(C(=O)c2cccc(Cl)c2F)CC1)Nc1ccccc1,inactive,
Cc1ccc2nc(-c3ccc(NC(=O)c4cccnc4)cc3)oc2c1,1.26 µM (active),
CCc1ccc(-n2c(=S)sc3c(=O)n(-c4ccccc4OC)c(=S)[nH]c32)cc1,inactive,
O=C(Nc1ccccc1)/C(=C/c1ccc([N+](=O)[O-])cc1)NC(=O)c1ccccc1,inactive,
CCOc1ccc2nc(NC(=O)CSc3nc4c(c(=O)n(C)c(=O)n4C)n3CC)sc2c1,inactive,
CSc1c(SCc2ccccc2)cnn(Cc2ccccc2)c1=O,7.08 µM (active),
Cc1ccc(NC(=O)c2cc(-c3ccccc3O)n[nH]2)cc1C,inactive,
CCCS(=O)(=O)N1CCN=C1SCc1cccc(F)c1,inactive,
Cc1ccc(-c2noc(C3CCCN(C(=O)c4cccc(Cl)c4)C3)n2)o1 (stereo unspecified),inactive,
Cc1ccc(CC2S/C(=C(/C#N)C(=O)N3CCOCC3)N(c3ccccc3)C2=O)cc1 (stereo unspecified),inactive,
COC(=O)c1c(NC(=O)COc2ccc(Cl)cc2Cl)sc2c1CC(C)(C)NC2(C)C,22.4 µM (active),
Cc1ccc(N2CCN(C(=O)c3cccs3)CC2)c(C)c1,inactive,
CC(=O)c1c(C)[nH]c(C(=O)COC(=O)c2cccc(S(=O)(=O)N(C)c3ccccc3)c2)c1C,5.62 µM (active),
Cc1[nH]c2ccccc2c1C(=O)CN1CC(C)CC(C)C1 (stereo unspecified),inactive,
COc1ccc(NC(=O)c2sc3nc(C)nc(N4CCN(c5ccccn5)CC4)c3c2C)c(OC)c1,inactive,
Cc1ccc(OCc2nc3ccccc3n2C)cc1,inactive,
Cc1ccc(CSCC(N)C(=O)O)cc1 (stereo unspecified),inactive,
CCOC(=O)C1(O)CC(C)=NN1C(=O)c1cccc(Br)c1 (stereo unspecified),inactive,
O=C(NCCS(=O)(=O)N1CCN(c2ccccc2F)CC1)c1ccc(Br)o1,inactive,
O=C(CCC1CCCN(C(=O)c2ccc(F)c(F)c2)C1)N1CCN(c2ccccn2)CC1 (stereo unspecified),inactive,
O=C(CCc1ccccc1)NCc1cccnc1,inactive,
COc1cc2c(cc1OC)C(c1cccc([N+](=O)[O-])c1)=NCC2,inactive,

SMILES,Potency,"activity, negative = inhibition"
CCn1c(=S)[nH]c2sc3c(c2c1=O)CCCCC3,1.12 µM (active),
COc1ccc(-c2noc(CNC(=O)C(C)Oc3ccccc3)n2)cc1 (stereo unspecified),inactive,
CCOc1ccccc1N1C(=O)CC(Sc2nccc(C)n2)C1=O (stereo unspecified),17.8 µM (active),
COc1ccccc1CN(C)C(=O)c1cc2ccccc2o1,inactive,
O=C(Nc1cccc(Cl)c1Cl)c1ccccc1NC(=O)C1CC=CCC1C(=O)O (stereo unspecified),inactive,
O=C(Nc1nnc(-c2ccco2)o1)c1ccc(S(=O)(=O)N2CCOCC2)cc1,5.62 µM (active),
CCN(CC(=O)Nc1cccc(S(N)(=O)=O)c1)Cc1nc2ccccc2c(=O)[nH]1,7.94 µM (active),
CCN1CCc2c(C#N)c(NCc3ccccc3)nc(NCCO)c2C1,inactive,
COc1cccc(-c2cc(C(=O)N/N=C/c3ccc(OC)c(COC(C)=O)c3)c3ccccc3n2)c1,inactive,
Cc1cccc(NC(=S)N2CCCC(c3nc4ccccc4[nH]3)C2)c1 (stereo unspecified),,5.42% [at 10 µM] (inactive)
Cc1ccccc1NC(=O)c1ccccc1NS(=O)(=O)c1cccc2cccnc12,inactive,
CCOc1cc(/C=N/Nc2cc(C)nc3ccc(C)cc23)ccc1O,inactive,
CCOC(=O)[C@@H]1[C@H]2COc3cc(OC)ccc3[C@H]2N2C(=O)N(c3ccc(F)cc3)C(=O)[C@]12C,inactive,
Cc1ccc(/C=N/NC(=S)NC2CCCCC2)o1,2 µM (active),
C=CCn1cc(Cl)cc(C(=O)Nc2ccccc2)c1=O,inactive,
Cc1ccc(NC(=S)NCc2ccccc2Cl)c(C)c1,5.01 µM (active),
Cn1c(N2CCOCC2)c(C=O)c2ccccc21,inactive,
CCc1ccc(-c2nnn(Cc3nn[nH]n3)n2)cc1,inactive,

# Source: PubChem BioAssay AID2546 (National Center for Advancing Translational Sciences (NCATS), 2010)
